The full list was thinned out, with hits kept by preference.
Pf Dd2 inh = inhibitors of Plasmodium falciparum Dd2 growth | 120,000 tested, 4.3% active | Potency, µM (doses to about 28.9 µM), for inactives: at the highest dose activity, negative = inhibition, actives largely listed as inhibitors | P. falciparum Dd2 growth, SYBR Green, 72 h | AID 1347417; active = well fitted inhibition curve with a large enough effect;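 note: plate controls were DMSO vehicle for no effect and reference drug for full effect; nearly all actives have a fitted effect of over 65% in size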
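Readout: SYBR Green fluorescence, 485 nm excitation, 535 nm emission, after ~16 h lysis at 37C. Before that, Dd2-infected red cells (2.5% hematocrit) grew 72 h with compound, 29 uM top final concentration.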
Active calls of the source: *; i = inactive; [ ] = dose if it differs, or a comment. Potency is the fitted concentration of half-maximal effect.

SMILES | Pf Dd2 inh
CCn1ccnc1CN1CC[C@@H](c2ccc3ccccc3c2)[C@H](O)C1 | -6%
Cc1c(-c2ccccc2F)[nH]c2ccc(CNC(=O)CCc3cc(=O)[nH]o3)cc12 | -7%
CC(Cc1cnccn1)NC(=O)c1csc2nc(-c3cccc(C(F)(F)F)c3)cn12 (stereo not given) | -17%
CCc1ccc(S(=O)(=O)c2cn(C)c3cc(N4CCCC4)c(F)cc3c2=O)cc1 | -10%
COc1cccc(OCC(=O)c2ccc3c(c2)N(CCCC(=O)NCC2CCCO2)C(=O)CO3)c1 (stereo not given) | i
Cc1ccc(CCNC(=O)c2ccc3c(c2)N(Cc2cccc(F)c2)C(=O)c2ccccc2S3)cc1 | 2%
O=C1NCCCCCCN(C(=O)Cc2ccccc2)[C@H]2CCCC[C@@H]12 | i
CCNC(=O)C12CCCC=C1N(C1CCCC1)C(=O)CC2 (stereo not given) | 14%
Cc1ccc(Cl)cc1N1CCN(C(=O)c2cnn(-c3ccc(Cl)cc3)c2C2CCNCC2)CC1 | 10µM*
CS(=O)(=O)CC[C@H](NC(=O)C1=C[C@@H](NC(=O)CCN)[C@@H](O)[C@H](O)C1)C(N)=O | 0%[44.1 µM]
COc1ccccc1CN(Cc1ccccc1OC)C[C@@H]1C=C(C)[C@H](Cc2nc3c(C)cccc3[nH]2)C[C@H]1C(C)C | -8%
Cc1ccccc1NC(=O)Nc1ccc2nc(N3CCN(C)CC3)cc(C)c2c1 | 2µM*
COc1cccc(N2CCN(C(=O)Cn3c(-c4cccs4)cc4ccccc43)CC2)c1 | -16%
COc1ccc2nc(C)cc(Nc3ccc(Cl)c(Cl)c3)c2c1 | 1µM*
O=C1CCC2(CNC(=O)c3ccsc3)CCC=C2N1 (stereo not given) | 6%
COC[C@H]1CCCN1Cc1nc(C2(O)CCN(C3CCCC3)CC2)cs1 | -12%[44.1 µM]
COC(=O)C1=C(C)N=C2SC=C(CC(=O)Nc3cc(C)cc(C)c3)N2C1c1ccccc1OC (stereo not given) | 7.1µM*
COCCn1cnc2ccc(OCC3CC3)nc2c1=O | i
O=C(NCc1cccn1Cc1ccccc1)Nc1cccc(C(F)(F)F)c1 | 8.9µM*
Cc1noc2c(NCCc3ccccn3)cc(-c3ccc(Cl)cc3)nc12 | 0%[44.1 µM]
CC1=C(C(=O)Nc2ccc(C)cc2C)C(c2cccn2C)n2ncnc2N1 (stereo not given) | 10%
CN(Cc1ccccc1)C(=O)c1ccc(CSc2nc3cccnc3n2Cc2ccccc2F)cc1 | -18%
COc1ccc(O[C@H]2COCCN(C(=O)c3cccc(F)c3)C2)cc1 | -6%[44.1 µM]
COc1cccc(-c2cc(C(=O)N[C@@H](C)C(N)=O)[nH]n2)c1 | -15%
O=C(O)Cn1ccc2cc(OCCc3cccc(-c4ccc(Cl)cc4)c3)cnc21 | i
SMILES | Pf Dd2 inh
Cc1[nH]cnc1-c1nccn1CCCNc1cccnc1 | -11%
COCC(=O)N[C@H]1C[C@@H](CO)N(Cc2cccc(C#N)c2)C1 | 15%
COc1cccc(-c2ccc(NC(=O)C3CCCN(Cc4cc(C(C)C)n[nH]4)C3)cc2)c1 (stereo not given) | 11µM*
Cc1ccccc1Cn1c(=O)n(Cc2ccco2)c(=O)c2oc3ccccc3c21 | 9%
N#Cc1ccc(C(=O)NC2CCN(c3cc(-c4ccc(Cl)cc4)[nH]n3)CC2)cc1 | i
COc1ccc(CNC(=O)CSc2nc(-c3ccc(OC)cc3)cc(C(F)(F)F)n2)cc1 | 5%
CCc1nc2c(c(-c3ccc(O)cc3)n1)CCN(C(=O)c1ccc(OC)cc1)CC2 | i
CN(C)c1cccc(C(=O)Nc2cccc(-c3nnc4n3CCCC4)c2)c1 | 4.5µM*
CNC(=O)CN(C)C(=O)c1cc2c(s1)CCN(C(=O)c1ccc(Cl)cc1)C2 | -13%
O=C(c1cc(C2CC2)nc2onc(C3CCNCC3)c12)N1CCOCC1 | -7%
CC(C)(C(=O)NCCC1COc2ccccc2O1)N1CCOCC1 (stereo not given) | -6%
C=CCC1(CO)CCCN(C(=O)CCCOc2ccccc2)C1 (stereo not given) | -27%
COc1ccc(-c2nn(-c3ccccc3)cc2CN2CCCC(C)(O)C2)c(F)c1 (stereo not given) | i
CCCC(=O)Nc1c(C(=O)N2CCN(c3ccccc3)CC2)oc2ccccc12 | 120%[5.79 µM]
CCOc1ccc(CCN2C(=O)C3(CCOCC3)CC2c2nnnn2CCOC)cc1 (stereo not given) | -22%
Cc1cccc(OCc2ccc(-c3nc(C#N)c(N4CCN(c5ccccc5)CC4)o3)o2)c1 | 10µM*
Cc1ccc(N2CCN(C(=O)c3cnn(-c4ccc(C)c(C)c4)c3C3CCNCC3)CC2)c(C)c1 | 5.6µM*
CCCCN(C)C(=O)Cc1cccn1-c1cccc(Cl)c1 | i
Cc1ccc(CN2CC[C@H]3C(=O)NCCCCCN(Cc4cccnc4)[C@@H]3C2)o1 | -15%
COCc1cn(C[C@H]2C[C@@H](NC(=O)Cc3cccc(OC)c3)[C@H](O)[C@@H]2O)nn1 | -15%[44.1 µM]
CN(C)c1nc(-c2ccccc2)nc2c1CCN(C(=O)C1CCOC1)C2 (stereo not given) | -16%
CC(=O)N1CCN2C(=O)N(Cc3ccc(F)cc3)C[C@H]2C1 | 30%[44.1 µM]
Cc1cn2nc(C(=O)NC3CCc4ccccc43)cc2c(N2CCCC2)n1 (stereo not given) | 5.6µM*
Cc1cccc(C(=O)N2CCCN(C(=O)C3CC3)C(c3ccccc3)CC(=O)NCC2)c1 (stereo not given) | i
Cc1c(Cn2cc(-c3cncnc3)nn2)oc2ccccc12 | 4%
SMILES | Pf Dd2 inh
Cc1ccc(-c2n[nH]c3c2C(c2ccccc2Cl)N(c2ccc(C(=O)O)cc2)C3=O)cc1 (stereo not given) | -6%
CCC1CCCCN1CCCNC(=O)c1ccc2c(c1)sc1nc(-c3ccc(F)cc3)cn12 (stereo not given) | 1µM*
Cc1cc(C)cc(NC(=O)Cn2cc(C(=O)c3ccncc3)c(=O)c3cc(C)c(C)cc32)c1 | -24%
COCCO[C@H]1C(=O)N(C2CCN(C(=O)c3cc4ccccc4[nH]3)CC2)[C@H]1c1ccncc1 | i
CCc1nc2c(c(-c3ccc(O)cc3)n1)CN(Cc1ccccc1OC)CC2 | -17%
O=C(NCc1ccccc1)C1=NO[C@@H]2CN(Cc3cccc(F)c3)C[C@H]12 | 32%[44.1 µM]
COCCNC(=O)C1(C)CN(C)Cc2ccc(Nc3cccc(OC)c3)nc21 (stereo not given) | i
CCOc1ccc(NC(=O)c2c(NC(=O)c3ccco3)sc3c2CCC(C(C)(C)C)C3)cc1 (stereo not given) | 10µM*
COc1ccc(N2C(=O)C3(CCCCC3)C2C(=O)NCCCN2CCCC2)cc1 (stereo not given) | 4.5µM*
Cc1ccc(C(=O)NC(C(=O)N2CCCC2)C2CCN(C(=O)c3ccccc3F)CC2)cc1 (stereo not given) | i
CCOc1ccccc1NC(=O)C(=O)c1cc(C)n(-c2cccc(C)c2C)c1C | 7.1µM*
O=C(c1ccc(Cl)cc1)N1CCN2C(=O)N(C3CCOCC3)C[C@H]2C1 | -22%[44.1 µM]
COc1ccccc1N1CCN(CCCNC(=O)c2cnn(-c3ccc(C)c(C)c3)c2C2CCN(C(=O)OC(C)(C)C)CC2)CC1 | 5.6µM*
CC(=O)N1CCC(N[C@H]2C[C@@H](Cc3cc(CN4CCCCC4)on3)C2(C)C)CC1 | -23%[44.1 µM]
Cc1nn(Cc2ccccc2)c(C)c1[C@@H]1C=C[C@@H](NC(=O)CSCC(=O)O)C1 | i
CCOC(=O)c1ccc(N2CC3=C(C2=O)C(c2ccc(OC)cc2)NC(=O)N3C)cc1 (stereo not given) | 44%
Oc1cccc(Nc2nc(-c3ccccc3)nc3ccccc23)c1 | -1%
Cc1ccc(NC(=O)N(Cc2cn(C)c3ccccc23)C2CCCCC2)cc1C | 3.5µM*
O=C1CO[C@H]2CN(Cc3ccncc3)C[C@H]2N1Cc1ccc(F)cc1 | -5%[44.1 µM]
O=C1NCc2ccccc2CC12CCCCN2Cc1ccnc2ccccc12 (stereo not given) | 8.9µM*
COc1cc(NC(=O)N2C[C@@H](F)C[C@H]2C(=O)N2CCCCC2)cc(OC)c1 | 14%
Cc1noc(-c2cn(C3CCCN(C(=O)c4ccc(N(C)C)cc4)C3)nn2)n1 (stereo not given) | i
Cc1noc(C)c1COc1ccc(C(=O)N[C@@H]2CN(C(=O)NC(C)C)CCC[C@H]2O)cc1 | i
Cc1ccc(NC(=O)c2cc(S(=O)(=O)N3CCCC3)c[nH]2)c(C)c1 | i

From PubChem
